hcDAF-12 act – activators of H. contortus DAF-12 nuclear receptor | HEK293 hcDAF-12 lit1-tk-luc reporter, luminescence; 0% DMSO, 100% Δ7-dafachronic acid | activation, % at 6.8 µM | hit rate 1.4% among 370,000;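 active means activation above the mean of all tested compounds plus 3 SD, cut at about 5.5% in these data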;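 further: 100% = response to 3 µM Δ7-dafachronic acid high control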
DAX1 inh-1 – blocks DAX1 repression of SF-1 activated StAR promoter; HEK293T StAR-luciferase reporter, SF-1/DAX-1 repression relief; inhibition, % at 6.8 µM; hit rate 1.1% among 370,000; AID 652010;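 active means inhibition above the mean over all tested compounds plus 3 SD, cut at about 3.6% in these data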;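 further: 0% = DAX-1 cells with DMSO and 100% = cells lacking DAX-1 with DMSO; higher inhibition means more luminescence from relief of DAX-1 repression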
hgDAF-12 ag – activates the H. glycines DAF-12 receptor ligand-binding domain. HEK293 GAL4-hgDAF12 UAS-luciferase reporter, agonist luminescence; normalized to butyrate control. activation, % at 6.8 µM. hit rate 1.8% among 370,000. AID 687014;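 active means activation above a cutoff set at the mean of all screened compounds plus 3 SD, cut at about 10% in these data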;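 further: 0% = DMSO wells and 100% = sodium butyrate wells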
DAX1 inh-2 – inhibits human nuclear receptor DAX1; P51843; HEK293 Gal4-DAX1 luciferase reporter, luminescence; inhibition, % at 6.75 µM; hit rate 0.99% among 340,000;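 active means inhibition above the mean over all tested compounds plus 3 SD, cut at about 4.2% in these data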;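 further: 0% = DAX1-transfected cells with DMSO and 100% = empty-vector control cells with DMSO; inhibition shows as a rise in luminescence from relieved DAX1 repression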
Target sequence (P51843 207-470 limits assumed): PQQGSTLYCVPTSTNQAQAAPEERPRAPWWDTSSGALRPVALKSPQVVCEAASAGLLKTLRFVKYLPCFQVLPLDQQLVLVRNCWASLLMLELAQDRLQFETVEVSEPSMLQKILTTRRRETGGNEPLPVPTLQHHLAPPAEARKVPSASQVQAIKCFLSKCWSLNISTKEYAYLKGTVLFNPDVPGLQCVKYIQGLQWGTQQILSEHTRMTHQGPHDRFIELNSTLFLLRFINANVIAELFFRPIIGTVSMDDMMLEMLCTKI
ssDAF12 agonist – activators of S. stercoralis DAF-12 nuclear receptor. HEK293 ssDAF-12/GRIP1 lit1-tk-luc reporter, luminescence; % of 3 µM dafachronic acid response. activation, % at 6.8 µM. hit rate 1% among 370,000;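 active means activation above the mean over all tested compounds plus 3 SD, cut at about 0.9% in these data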;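 further: 0% = DMSO-only wells and 100% = 3 µM delta7-dafachronic acid wells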
* hit, by the source's call; nt = not tested or not shown. An excerpt weighted towards active compounds, which were near 4.1% of everything screened.

SMILES	hcDAF-12 act	DAX1 inh-1	hgDAF-12 ag	DAX1 inh-2	ssDAF12 agonist
COC(=O)[C@]12C[C@H](CC(=O)N3CCN(C(=O)C4CC4)CC3)C(=O)N(Cc3ccccc3)C1=C[C@H](C(C)C)O[C@@H]2C1CC1	0	2	-2	nt	-1
Cc1ccc(CSc2nnc(-c3ccncc3)n2C)cc1	-2	0	-1	-2	-1
Cc1ccc(S(=O)(=O)N2CCCC(C(=O)NCCN3CCC(Cc4ccccc4)CC3)C2)cc1 (centres undefined)	-3	-1	0	nt	-2
C/C(=N\NC(=O)c1ccn(C)n1)c1ccc(NC(=O)C2CCCC2)cc1	1	1	6	6.6*	0
O=C(CCCN1C(=O)/C(=C\c2ccccc2)SC1=S)Nc1ccc(C(=O)O)cc1	0	0	-1	1	-1
COc1ccc(OCCSc2nnnn2C2CCCCC2)cc1	0	0	2	0	-1
C/C(=N\NC(=O)c1ccn(C)n1)c1ccc(NC(=O)C2CCC2)cc1	2	2	10	1	0
Cn1c(N)c(C(=O)/C=C/c2ccccc2)c(=O)[nH]c1=O	3	1	9	2	1.1*
Nc1c(C(=O)N/N=C/c2cccnc2)oc2nc(-c3ccco3)cc(-c3ccco3)c12	3	-1	1	nt	0.9*
CC(NC(=O)CN1C(=O)NC2(CCCCCC2)C1=O)c1ccccc1Cl (centres undefined)	-1	1	-1	1	1.1*
N/C(=N\OCc1ccccc1)c1nonc1N	2	2	11*	1	-1
CC(C)CC(=O)Nc1ccc(-c2cn3ccsc3n2)cc1	2	3	11*	-1	0
CCOC(=O)N1CCN(C(=O)C[C@H]2C[C@@]3(C(=O)OC)C(=C[C@H](C(C)(C)C)O[C@@H]3C)N(CCc3ccc(OC)c(OC)c3)C2=O)CC1	0	0	0	nt	-1
CCCCCCCCN1C(=O)[C@@H](CC(=O)N2CCN(C(=O)C3CC3)CC2)C[C@@]2(C(=O)OC)C1=C[C@H](C(C)C)O[C@@H]2C1CC1	-2	-1	4	nt	-1
COc1cccc(-c2cc(C(=O)N3C(C)CCCC3C)no2)c1 (centres undefined)	5.9*	2	4	2	0
O=C(CSc1nnc(-c2cccnc2)n1-c1ccc(Cl)cc1)Nc1ccc(S(=O)(=O)Nc2nccs2)cc1	-2	0	-3	nt	-2
Cc1occc1-c1nc(-c2ccncc2)no1	-1	0	7	0	-1
Cc1cccc2c1cnn2C(=O)Nc1ccccc1Cl	5.8*	0	7	1	0
CN(C)S(=O)(=O)c1ccc(NC(=O)C2COc3ccccc3O2)cc1 (centres undefined)	-2	0	-2	4.5*	0
O=C(CCNc1cccc(Cl)c1)c1cccs1	3	1	5	-1	1.4*
COc1ccc(C2=Nc3cccc4cccc(c34)N2)cc1	3	1	4	0	0
COC(=O)c1scc(C)c1N/N=C(\C)c1ccc(F)cc1F	5.8*	0	0	0	0
Cc1cccc2nc(-c3ccccc3)c(-c3ccc(CN4CCC(n5cc(-c6ccccc6)[nH]c5=O)CC4)cc3)nc12	-2	-1	-4	nt	-1
CCCCC(=O)N1CCC(NS(=O)(=O)c2ccc3c(c2)CCN3C(C)=O)CC1	-1	-2	-2	nt	-2
Cc1ccnc(Nc2nc(-c3ccc(F)cc3)cs2)c1	6.4*	1	12*	0	-1
SMILES	hcDAF-12 act	DAX1 inh-1	hgDAF-12 ag	DAX1 inh-2	ssDAF12 agonist
C=CCN1C(=O)[C@H](CC(=O)NCc2cccc(C(F)(F)F)c2)[C@@]2(C(=O)OCC)CCCC=C12	-1	-1	5	nt	-1
COc1ccc(CN2CCC(CNC(=O)Nc3ccccc3)CC2)cc1	-2	-1	8	nt	-1
C[C@@H]1CCN(C2CC2)S(=O)(=O)c2c(cccc2N2CCC[C@H]2C)O1	-2	-1	-2	nt	-1
Cc1cc(C)n(-c2nnc3c4ccccc4n(C)c3n2)n1	2	2	11*	1	-1
COc1ccc2[nH]cc(/C=C/C(=O)c3ccccc3)c2c1	5	1	11*	4	0
CC1CCC(=NNC(=O)c2ccccc2-n2cccc2)CC1 (centres undefined)	-1	2	-1	1	-1
COc1ccc(-c2cc3ncnc(Cl)c3s2)cc1	4	1	11*	1	0
CC(=O)Nc1ccc(NC(=O)C2CCCN2C(=O)Nc2ccccc2[N+](=O)[O-])cc1 (centres undefined)	-2	0	-2	0	-1
CCN(CC)CCCn1c2c(c(SCC(=O)Nc3cc(C)cc(C)c3)nc1=O)CCC2	0	4.4*	-1	0	-1
CCn1c(Cc2cccs2)nnc1SCC(=O)Nc1ccc(OCc2ccccc2)cc1	-1	-2	7	nt	-2
O=C(NNC(=O)c1ccc(NC(=O)c2ccccc2)cc1)c1ccc(F)cc1	1	-2	-2	-1	-1
CC(=O)c1sc(NC(=O)c2cnc(Cl)c(Cl)c2)nc1C	4	1	6	1	0
CN1C(=O)C[C@@](C#N)(C(=O)NCc2ccccc2)[C@H]1c1ccccc1	3	0	-1	nt	0
CCCC(=O)Nc1ccc(S(=O)(=O)N2CCc3ccccc32)cc1	-2	0	1	4.8*	0
O=C(Cc1nnc(NC(=O)c2ccccc2)s1)N/N=C/c1cccc(O)c1	-1	0	1	0	-1
CC(=Nc1ccccc1)C1=C(O)CCCC1=O	1	0	-1	5.2*	-1
Cc1cccc(CN2CCc3c([nH]c4ccccc34)C2CC(C)C)n1 (centres undefined)	5	0	-3	4.7*	0
S=C(Nc1ccc(Cl)cc1Cl)N1CCCCC1	5.8*	0	2	1	-1
COc1ccc2c(c1)OC/C(=C/c1cccs1)C2=O	3	4.2*	10	2	0
Cc1occc1-c1nnc(SCC(=O)N[C@@H]2CCc3ccccc32)n1-c1ccccc1	0	0	0	nt	-1
CN(CC(=O)Nc1cccc(F)c1)C(=O)c1cccc(S(=O)(=O)N2CCN(Cc3ccccc3)CC2)c1	-3	-2	-3	-2	11*
COc1cccc(/C=C/C(=O)OCC(=O)c2ccccc2)c1OC	6.1*	3	13*	-1	0
O=C(Nc1cc2c(cc1Cl)OCCCO2)c1ccc(F)cc1	2	2	8	2	-1
CC(C)c1ccc(NC(=O)O[C@@H]2CC[C@@]34CCCN3C(=O)CCC[C@H]4C2)cc1	-2	nt	1	nt	-2
CN(C1CCCCC1)S(=O)(=O)c1ccc(S(=O)(=O)N2CCN(CCC#N)CC2)cc1	0	0	0	5.7*	-1
Cc1nn(C(=O)CNC(=O)c2ccccc2)c(C)c1C	-1	2	-1	1	-1
